Source: PubChem (National Center for Advancing Translational Sciences (NCATS))
Most compounds without a hit are left out; they make up all but 0.95% or so of the library.
TexasRed autofl: qHTS Assay for Spectroscopic Profiling in Texas Red Spectral Region | Compound fluorescence, Texas Red channel, 547/618 nm; hits give high values | max dye-equivalent concentration, M | 0.06% of 59,000 active; in the data active means max dye-equivalent concentration above about 10 nM; inconclusive means between about 1.1 nM and that limit
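Texas Red-region profiling: compounds in 100 mM Tris pH 8.0 were read at 547/618 nm after 15 min at room temperature. Intensities were normalized against a six-point Texas Red standard series to give dye-equivalent concentration.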
A488 autofl: qHTS Assay for Spectroscopic Profiling in A488 Spectral Region | max dye equivalency, M | compound autofluorescence, A488 spectral region, dye equivalency; Compound Type: qHTS ECL - MLSMR | 0.1% of 59,000 active
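Read-out: relative fluorescence at 480/540 nm, expressed as Alexa 488 dye-equivalent concentration from a six-point A488 standard included per plate. Conditions: 100 mM Tris, pH 8.0; 15 min incubation, room temperature.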
Rhodamine autofl: qHTS Assay for Spectroscopic Profiling in Rhodamine Spectral Region; max dye-equivalent concentration, M; Rhodamine-region fluorescence, 547/598 nm, Tris buffer; hits give high values; 0.05% of 59,000 active; AID 594, 2007; in the data active means max dye-equivalent concentration above about 11 nM; inconclusive means between about 1.1 nM and that limit
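A six-point rhodamine series on each plate calibrates the signal. Compounds sit in 100 mM Tris (pH 8.0) for 15 min at ambient temperature before imaging through 547 nm/598 nm filters.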
A647 fluor: qHTS Assay for Spectroscopic Profiling in A647 Spectral Region. Compound fluorescence, A647 channel (570/671 nm), Tris buffer. max dye-equivalent concentration, M. 59,000 tested, under 10 active;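 further: values scaled relative to a standard on each plate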
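Buffer was dispensed, compounds and Alexa 647 standards were pin-transferred, and plates sat 15 min at room temperature. Intensity at 570/671 nm was then converted to dye-equivalent concentration using the plate's A647 standard curve.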
Resorufin autofl: qHTS Assay for Spectroscopic Profiling in Resorufin Spectral Region; Compound fluorescence, resorufin region 547/598 nm, buffer; hits give high values; max dye-equivalent concentration, M; 0.04% of 59,000 active; AID 588, 2007
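Compounds in 100 mM Tris buffer, pH 8.0, incubated 15 min at room temperature, then read with 547 nm excitation and 598 nm emission filters. Fluorescence was converted to dye-equivalent concentration using an on-plate six-point resorufin standard curve.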
Fluorescein autfl: qHTS Assay for Spectroscopic Profiling in Fluorescein Spectral Region; Compound autofluorescence, 480/540 nm, fluorescein-equivalent; hits give high values; max fluorescein-equivalent concentration, M; 0.91% of 59,000 active; AID 593, 2007; in the data active means max fluorescein-equivalent concentration above about 10 nM; inconclusive means between about 1.1 nM and that limit
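Values reflect compound autofluorescence, normalized to fluorescein on the same plate and reported at each tested concentration. Conditions: 100 mM Tris pH 8.0, room temperature, 15 min, excitation 480 nm, emission 540 nm.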
Numbers without * were called inactive; i = inactive; ? = inconclusive. Unless noted, how the calls were made is not given here.

SMILES	TexasRed autofl	A488 autofl	Rhodamine autofl	A647 fluor	Resorufin autofl	Fluorescein autfl
CC(=O)c1c(C)[nH]c(C(=O)CSc2nc3ccccc3c(=O)n2CCCN2CCOCC2)c1C	?	i	i	7.8e-09	i	?
O=C(NCc1ccc2[nH]c3c(c2c1)CCCC3)N1CCOCC1	i	i	i	1e-09	i	1.5e-08M*
CCNc1ncc2nc(-c3cccs3)c(=O)n(-c3ccccc3)c2n1	i	i	i	6.5e-09	i	?
C1=C(c2ccc(-c3ccccc3)cc2)Nc2ncnn2C1c1ccco1 (stereo not given)	i	?	i	3.6e-09	i	1.4e-07M*
Nc1cc2c(nc3c4ccccc4c(N)cc3[n+]2-c2cccc3ccccc23)c2ccccc12 (tested in a mixture with another compound)	?	i	?	2.6e-08	?	?
O=C1C=CC2=C3c4cc(O)c(O)cc4C[C@@]3(O)COC2=C1O	?	i	i	3.9e-09	i	?
c1cncc(-c2nc(NCCN3CCOCC3)c3ccccc3n2)c1	i	i	i	6.3e-09	i	?
CC(=O)[C@H]1[C@H]2[C@H](C(=O)[C@@H]3OC[C@H]2O3)[C@@H]2c3ccccc3C=CN12	i	i	i	1.6e-08	i	?
Cc1ccc(S(=O)(=O)Nc2ccccc2C(=O)c2ccc(C)c(C)c2)cc1	?	i	i	2.2e-08	i	?
CCN(CC)c1ccc2cc(C(=O)Nc3ccccn3)c(=O)oc2c1	i	2.6e-08M*	i	4.3e-08	i	5.4e-07M*
COc1cc2c(cc1OC)CN(C(=O)CSc1nc(N)c(C#N)cc1C#N)CC2	?	i	i	1.5e-09	i	1.9e-08M*
CC(=O)S[C@H]1CC2=CC(=O)CC[C@@]2(C)[C@H]2CC[C@@]3(C)[C@H](CC[C@]34CCC(=O)O4)[C@@H]12	1e-08M*	?	?	4.4e-08	?	4.9e-08M*
CC[C@]1(O)C[C@H]2CN(CCc3c([nH]c4ccccc34)[C@](C(=O)OC)(c3cc4c(cc3OC)N(C=O)[C@H]3[C@@](O)(C(=O)OC)[C@H](OC(C)=O)[C@@]5(CC)C=CCN6CC[C@]43[C@H]65)C2)C1	i	i	i	2.1e-08	i	?
COc1cccc(N2C(=O)C3CC=C(Cl)CC3C2=O)c1 (stereo not given)	i	i	i	2.5e-08	i	1.5e-08M*
CN1C=CC2=C(C#N)C(N)C(C#N)(C#N)C(c3ccccc3)C2C1 (stereo not given)	i	?	i	5.7e-08	i	3.3e-08M*
O=C(O)[C@H]1CCCC[C@@H]1C(=O)Nc1nc2ccccc2[nH]1	i	i	i	1e-09	i	i
Cc1cccc(N=c2oc3cc(O)ccc3cc2C(N)=O)c1	i	i	i	1.9e-08	i	1.2e-08M*
CCOC(=O)CNC(=O)c1ccc2c(c1)OCCO2	i	i	i	1e-09	i	i
N=c1c(C(=O)NCc2ccc3c(c2)OCO3)cc2c(=O)n3ccccc3nc2n1Cc1cccnc1	i	i	i	4.4e-08	i	?
CCOC(=O)C1=C(C)OC(N)=C(C#N)C1c1cc(OC)c2c(c1)OCO2 (stereo not given)	i	i	i	7.1e-09	i	?
N#CC1=C(N)C(C#N)(C#N)C(c2cccnc2)C2CCCC=C12 (stereo not given)	i	?	i	3.7e-08	i	4.8e-08M*
CN(C)c1ccc(N=Cc2nc(-c3ccccc3)oc2O)cc1	i	?	i	1e-09	i	4.5e-08M*
COC(=O)C1=C(C)NC(C)=C(C(=O)OC(C)C)[C@H]1c1cccc2nonc12	i	i	i	2.7e-09	i	1.2e-08M*
Clc1ccc(CN2CCCN(Cc3ccc(Cl)cc3)C2c2cc3ccccc3c3ccccc23)cc1	i	i	i	3.5e-09	i	1.2e-08M*
CCNC(=O)[C@@H]1O[C@@H](n2cnc3c(NCc4ccccc4)ncnc32)[C@@H](O)[C@H]1O	i	i	i	4.6e-09	i	i
SMILES	TexasRed autofl	A488 autofl	Rhodamine autofl	A647 fluor	Resorufin autofl	Fluorescein autfl
Cc1ccc(C(C)C)c(OCC(O)CN2CCOCC2)c1 (stereo not given)	i	i	i	2.4e-09	i	?
CC(=O)N1C(=O)C(=C2C=C(C)OC(C)=C2)c2ccccc21	i	1.3e-08M*	i	1.9e-08	i	2.3e-07M*
O=[N+]([O-])c1ccc2ncccc2c1CCc1c([N+](=O)[O-])ccc2ncccc12	i	i	i	1e-09	i	1.1e-08M*
CC(=O)[C@H]([C@@H](c1ccccc1)N1CCOCC1)N1CCOCC1	i	i	i	6.1e-08	i	?
CCOc1cc(C2C(C#N)=C(N)OC(C)=C2C(C)=O)cc(Br)c1O (stereo not given)	i	1.2e-08M*	i	2.5e-09	i	1.9e-07M*
O=C(O)[C@H]([C@H]1NCCS1)N1Cc2ccccc2C1	i	i	i	1e-09	i	i
N#Cc1c(N)sc(=S)c2c1CCCCC2	i	i	i	1e-09	i	3.4e-08M*
COc1cccc2cc(C(=O)N3CCc4ccccc43)c(=O)oc12	i	i	i	1.2e-08	i	i
Cc1cccn2c(=O)c3cc(C#N)c(=NC(=O)c4ccc5c(c4)OCO5)n(CC(C)C)c3nc12	i	i	i	3.6e-08	i	i
CC(C)(C(=O)O)c1ccc([C@@H](O)CCCN2CCC(C(O)(c3ccccc3)c3ccccc3)CC2)cc1	?	i	i	2.1e-08	i	?
Cc1cccc(-n2c(O)c(C=Nc3c(C)n(C)n(-c4ccccc4)c3=O)c3ccccc3c2=O)n1	i	?	i	1e-09	i	5.7e-08M*
Cc1ccc(C2C(C#N)=C(N)SC(N)=C2C#N)c(C)c1	i	i	i	1.9e-08	i	1e-08M*
Cc1cc(-c2ccco2)c(C#N)c2nc3ccccc3n12	i	?	i	1e-09	i	1.6e-07M*
CCOC(=O)C1CCCN(c2nc3ccccc3nc2C(C#N)C(=O)OCCOC)C1 (stereo not given)	i	i	i	2.7e-08	i	?
CCC1(C)Cc2c(C#N)c(N)sc(=S)c2CO1 (stereo not given)	i	i	i	1e-09	i	1e-08M*
